Assay results reported in PubChem BioAssay AID1214 (Sanford-Burnham Center for Chemical Genomics, 2008).
In all, about 190,000 compounds went through this assay and about 10 (0.005%) were called active.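 How the source made its calls: active means activation factor of 2 or more at 20 µM, relative to plate controls; inactive means the rest.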 These entries were drawn from the full list.

biological target: Mannose-6-phosphate isomerase (Homo sapiens) (UniProt P34949); test: activators of human PMI, primary screen, biochemical, fluorescence intensity, near-Km mannose 6-phosphate (AID 1214); settings: purified human PMI, coupled resazurin fluorescence, 20 min; at 20 µM; active compounds read high; 1 = vehicle control, 0 substrate-free wells
Sequence (P34949 whole entry, looked up): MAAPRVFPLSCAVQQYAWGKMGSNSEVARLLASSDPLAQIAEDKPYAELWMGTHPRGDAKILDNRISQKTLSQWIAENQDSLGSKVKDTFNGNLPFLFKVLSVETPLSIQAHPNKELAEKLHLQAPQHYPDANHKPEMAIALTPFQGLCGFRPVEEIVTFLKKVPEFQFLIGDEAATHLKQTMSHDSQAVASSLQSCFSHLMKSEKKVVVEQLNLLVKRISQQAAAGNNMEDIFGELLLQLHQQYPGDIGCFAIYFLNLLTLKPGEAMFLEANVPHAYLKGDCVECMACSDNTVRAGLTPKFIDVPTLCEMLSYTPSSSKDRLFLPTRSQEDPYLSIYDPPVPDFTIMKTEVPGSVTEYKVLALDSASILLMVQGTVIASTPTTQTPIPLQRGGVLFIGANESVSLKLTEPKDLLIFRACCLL

Activation factor, inactive:
CCOC(=O)c1c(C)[nH]c(C2=NNC(=NC(C)COC)SC2)c1C (stereo not given) 1.3, Cc1cc(-c2n[nH]c(=S)n2-c2ccc(C)c(C)c2)no1 1, CCC(=O)Nc1c(C)n[nH]c1C 0.9, Cc1ccc(OCc2n[nH]c(=S)n2-c2ccc(C)cc2)cc1 0.8, CNc1nc(Nc2ccc(C)c(Cl)c2)nc(N)c1[N+](=O)[O-] 0.9, O=C(NCCCNc1ccc([N+](=O)[O-])cc1Cl)c1ccccc1F 1.1, COc1ccc(/C=C(\NC(=O)c2ccc(OCC(C)C)cc2)C(=O)OCc2ccco2)cc1 0.9, O=C1CCC/C(=N\NC(=O)NC2CCCCC2)C1 0.8, O=C(CSc1ccccc1)Nc1nnc(/C=C/c2ccccc2)s1 0.9, COC(=O)CNC(=O)c1ccc(OC2CCN(C(=O)C3CC3)CC2)cc1 0.9, COc1cc(/C=C/C(=O)N2c3ccccc3Sc3ccc(C(F)(F)F)cc32)cc(OC)c1OC 0.9, O=C1/C(=C\c2ccccc2Cl)SC(=S)N1CCC(=O)N1CCCc2ccccc21 0.9, CNC(=O)NC(=O)CSc1nnc(-c2ccc(F)cc2)n1CC1CCCO1 (stereo not given) 1, Nc1cc(C(F)(F)F)ccc1N1CCOCC1 1, COc1cc(C2C(N3C(=O)c4ccccc4C3=O)C(=O)N2c2ccc(C)c(C)c2)cc(OC)c1OC (stereo not given) 0.9, OCC(CO)(CO)NCc1ccc(-c2ccccc2)cc1 1, COc1ccc(Cl)cc1-n1c(C)cc(C(=O)OCC(=O)N2CC(=O)Nc3ccccc32)c1C 0.9, COc1cc(/C=N/NC(=O)CCc2n[nH]c(=O)[nH]c2=O)ccc1O 0.9, COc1cccc(CN(C)CC(=O)Nc2ccccc2C(=O)Nc2ccccc2)c1 0.9, COc1ccccc1CNC(=O)COc1ccc(C)nc1[N+](=O)[O-] 1.1, O=C(N/N=C/c1ccc([N+](=O)[O-])o1)c1cn(-c2ccccc2)nc1-c1ccc(F)cc1 1.4, Cc1ccc(C)c(NC(=S)NNC(=S)Nc2ccc(C(C)C)cc2)c1 0.8, N=C1C(=O)OCC1c1ccccc1NC(=O)CN1CCCCC1 (stereo not given) 1.1, C=CCOc1c(Br)cc(/C=N\n2nnnc2N)cc1OC 1.1, O=C(Nc1cccnc1)c1cc2cc(Br)ccc2oc1=O 1, COCC(C)NC(=O)COc1nncc2ccccc12 (stereo not given) 1.2, C=CCN1C2CCCC1CC(NC(=S)Nc1cccc(OC)c1)C2 (stereo not given) 0.9, CCNC(=O)NNC(=O)C1CC(c2cccs2)=NO1 (stereo not given) 1, CCc1cccc(NC(=O)CCC(=O)O)c1 1, NC(=O)COC(=O)c1sc2cc(F)ccc2c1Cl 1.2, CCOC(=O)N1CCN(Cc2nc3ccc([N+](=O)[O-])cc3c(=O)n2-c2cccc(OC)c2)CC1 1, COc1ccccc1CNC(=O)C1Cc2ccccc2C(=O)O1 (stereo not given) 0.9, O=C(/C=C/c1ccccc1)Oc1coc(CSc2ncccn2)cc1=O 1, COc1ccc(Br)cc1CN(C)CC(=O)Nc1cc(Cl)cc(Cl)c1 0.8, Cc1ccc(/C([O-])=C(/C(=S)NCc2ccco2)[n+]2ccccc2)cc1[N+](=O)[O-] 1, CN(C)/C=C(/C(=O)c1ccc(F)cc1)S(=O)(=O)c1ccc(F)cc1 1.2, O=S(=O)(c1ccc2c(c1)OCCO2)N1CCc2ccccc21 0.9, N#C/C(C(=S)Nc1ccccc1)=C1/NN=C(N2CCOCC2)N1c1ccccc1 1, CCN(CC)S(=O)(=O)c1ccc(N2CCOCC2)c(NC(=O)C2COc3ccccc3O2)c1 (stereo not given) 1, COc1ccc(NC(=O)CN(Cc2ccccc2)S(C)(=O)=O)cc1OC 0.9, COc1ccccc1N(CC(=O)Nc1ccc(C(F)(F)F)cc1)S(C)(=O)=O 1, O=C(Cc1cccs1)N(CC1CCCO1)C1(C(=O)NC2CCCCC2)CCCCC1 (stereo not given) 1.1, O=C(OCC1O[C@@H](OC(=O)c2cc(O)c(O)c(O)c2)[C@@H](OC(=O)c2cc(O)c(O)c(O)c2)[C@@H](OC(=O)c2cc(O)c(O)c(O)c2)[C@@H]1OC(=O)c1cc(O)c(O)c(O)c1)c1cc(O)c(O)c(O)c1 (stereo not given in full) 0.4, CC[n+]1c(C)n(-c2ccccc2)c2ccc(NC(C)=O)cc21 0.5, Cc1c(C(=O)Nc2cccc(Cl)c2)cn2c(nc3ccccc32)c1C#N 1.1, O=C(NCC(=O)N(CC1CCCO1)C(C(=O)NC1CCCCC1)c1ccccc1)c1ccco1 (stereo not given) 1.1, CC(C)(C)C1CCC(=NNC(=O)c2cc(-c3ccccc3)n[nH]2)CC1 (stereo not given) 1, O=C(CSc1cccc[n+]1[O-])NCCCc1ccccc1 1, O=c1cc(CO)oc(C(Nc2cccc([N+](=O)[O-])c2)c2ccccn2)c1O (stereo not given) 1, O=S(=O)(ON(c1ccccc1)S(=O)(=O)c1ccccc1)c1ccccc1 1.1, COc1ccc(CCNC(=O)COC(=O)C2CCCCC2)cc1 0.9, NS(=O)(=O)c1ccc(NC(=S)NC(=O)c2cccnc2)cc1 1, CCCCN1C(=O)/C(=C/C=C2/C=Cc3ccccc3N2CC)SC1=S 0.7, CCOC(=O)c1ccccc1NC(=S)N1CCC(C(N)=O)CC1 1, O=C(CN1C(=O)/C(=C\c2ccccc2F)SC1=S)Nc1nc2ccccc2s1 0.8, COC(=O)C(=Nc1ccccc1)/C(C(=O)C(=O)N(C)c1ccccc1)=C(\O)c1ccc(Cl)cc1 1.2, COC(=O)C1=C(N)Oc2c(oc(CO)cc2=O)C1c1c(F)cccc1Cl (stereo not given) 1.1, O=C(CCC1CCCN(C(=O)Cc2ccc(F)cc2)C1)N1CCN(c2ccccn2)CC1 (stereo not given) 1, CCOC(=O)CCCNC(=O)COC(=O)/C=C/c1ccc2c(c1)OCO2 1.1, COc1ccc(CCNC(=O)c2ccc(CS(=O)(=O)c3ccc(Br)cc3)o2)cc1OC 1
